Test results as given in the supplement of paper PMC6555819.

What was measured:
Assay in all cases: PBM binding z-score (relative to random genomic background probes); higher = stronger binding; sequences stand for … in GC…GCGATTGACAGCGTAGAATGAAGG
[1] = tested on: RARb homodimer (NR concentration 270 nM)
Method in brief: (§1)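 Scanned fluorescence from custom Agilent 4×180K protein-binding microarrays was regression-normalized. Binding z-scores use random background probes as reference. Ligand-free nuclear receptor dimers were incubated on the arrays for 1 h and detected with antibodies against each partner (one per run).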

[2] = tested on: RARg:RXRa (NR concentration 270 nM, RXRa partner concentration 90 nM)
Method in brief: as §1

[3] = tested on: RARg homodimer (NR concentration 270 nM)
Method in brief: as §1

[4] = tested on: RXRa DBDmut IVT, anti-RXR (DBD mutation: RXRa K156A/R161A, NR concentration 90 nM)
Method in brief: as §1

[5] = tested on: RXRa homodimer (NR concentration 180 nM)
Method in brief: as §1

[6] = tested on: THRa:RXRa (NR concentration 90 nM, RXRa partner concentration 90 nM)
Method in brief: as §1

[7] = tested on: THRa homodimer (NR concentration 90 nM)
Method in brief: as §1

[8] = tested on: VDR homodimer (NR concentration 270 nM)
Method in brief: as §1

Row | Sequence | PBM binding z-score [1] | PBM binding z-score [2] | PBM binding z-score [3] | PBM binding z-score [4] | PBM binding z-score [5] | PBM binding z-score [6] | PBM binding z-score [7] | PBM binding z-score [8]
1 | CTATGTAGGTTAAGGGGGTCATTGAGTTTGAAAG | 4.02 | 5.46 | 4.18 | 2.81 | 5.76 | 4.01 | 2.02 | 7.05
2 | CGAACTAGGTCAAAGGACAGTGACAGGCGACGTA | 3.39 | 4.39 | 5.1 | 1.78 | 3.89 | 2.69 | 0.589 | 0.435
3 | CAAACTAGGTCAAAGGTCAAAGACGAGCCAACCA | 5.19 | 9.13 | 7.66 | 2.8 | 10.6 | 4.79 | 1.57 | 3.33
4 | TAGCCTAGGTCATTCAGGGGCCAGAATAGAAAGC | 3.56 | 5.97 | 4.58 | 2.09 | 3.18 | 3.54 | 0.459 | 1.19
5 | CGTCCAAGGTCCATGCTAGGTCAGTGAAAGCATT | 2.62 | 1.41 | 1.22 | 1.41 | 0.238 | 2.73 | 0.766 | 1.07
6 | GATCCAGGGTCAGCTAGAGGCCAGAGTATGGAAA | 3.27 | 6.7 | 4.6 | 0.756 | 4.34 | 3.09 | -0.172 | 0.674
7 | ATATGTAGGTTAGGGTCCTTCAGAAAGTAGGGAA | 0.958 | 0.561 | 0.821 | 0.642 | 0.851 | 1.21 | 0.898 | 0.793
8 | CGAACTAGGTCAAAGGAAAGTGAAAGGCGACGTA | 2.25 | 3.46 | 4.01 | 1.15 | 2.39 | 1.95 | 0.083 | 0.538
9 | ATATGTAGGTTACATCCGGGTCATTCTGGCTATG | 2.67 | 3.21 | 1.93 | 1.51 | 3.1 | 3.63 | 2.37 | 2.5
10 | CGTCTAAGGTCAAGGTCAGTGAAAGAGACTCGAA | 5.28 | 7.24 | 8.01 | 4.05 | 7.32 | 4.53 | 4.38 | 3.2
11 | ATATGTAGGTAACATCCGGGTCATTCAGGCTATG | 2.68 | 2.39 | 1.58 | 0.786 | 2.49 | 3.62 | 2.74 | 2.52
12 | CCAGACAGGTGAAAGGTAACTCACTCTGGTACGC | 0.88 | 1.34 | 0.948 | 0.0725 | 2.37 | 1.03 | -0.0395 | -0.0544
13 | CCTAGTTGGTCAGGAGGTCCCACACCGGATATGA | 0.775 | 0.48 | 0.629 | -0.686 | 0.0541 | -0.131 | 0.411 | 0.335
14 | CTATGTAGGATAAGGGGGTCATTCAGTTTGAAAG | 3.71 | 4.18 | 2.98 | 2.23 | 5.45 | 3.75 | 1.96 | 6.25
15 | CTATGCAGGTTAAGGGGGTCATTCAGTTTGAAAG | 3.8 | 5.13 | 4.11 | 2.38 | 6.2 | 3.91 | 2.28 | 5.99
16 | CTATGTATGTTAAGGGGGTCATTCAGTTTGAAAG | 3.92 | 4.71 | 3.61 | 3.03 | 5.44 | 3.91 | 2.88 | 6.32
17 | CGAACTAGCTCAAGGACAGTGAATCTCCGCACGC | 0.214 | -0.134 | -0.141 | 0.392 | -0.227 | 1.42 | 1.48 | 0.226
18 | TTGAGTAGGTTACGGGGGCATTCAGGGATGAAGA | 2.59 | 3.71 | 3.05 | 2.36 | 3.3 | 3.83 | 2.02 | 4.22
19 | CTATGTAGGTTAATGGGGTCATTCAGTTTGAAAG | 3.6 | 4.72 | 3.17 | 3.07 | 6.2 | 4.28 | 3.09 | 7.21
20 | CATACACGGTCAGCTAGGCCAGAGTAGGGACGGC | 1.5 | 1.24 | 2.04 | -0.438 | 0.355 | 0.226 | -0.129 | -0.286
21 | CGAACTAGGTCAGCAGGACAGTGAAGAGGTTGGA | 2.84 | 2.91 | 3.91 | 0.0956 | 1.51 | 2 | 0.264 | -0.272
22 | CGTCCAAGGTCATACGAGGTCAGTGAAGACAGAT | 5.34 | 7.02 | 7.58 | 4.29 | 6.94 | 5.39 | 4.43 | 5.82
23 | ATCTGTAGGTTATCGGGTCATTCAGTTTGCGCAT | 3.19 | 3.59 | 2.78 | 1.68 | 3.48 | 3.36 | 3.04 | 3.95
24 | TCGAGTAGTTTACGGGGGCATTCAGGGATGAAGA | 1.53 | 2.16 | 1.57 | 2.09 | 1.48 | 3.55 | 1.05 | 3.23
25 | CCAGAAAGGTGAAAGGTAACTCAGTCTGGTACGC | 1.92 | 3.17 | 2.13 | 0.365 | 4.27 | 1.94 | 0.107 | 0.0179
26 | CCTTACAGGTCACGAGGTTATAGCACGACGAGCG | 4.51 | 6.3 | 6.12 | 2.77 | 6.64 | 3.98 | 1.85 | 2.48
